Assay outcomes: PubChem BioAssay, several laboratories
NTR1 agonist – agonists of human neurotensin receptor NTR1. P30989. NTR1-U2OS beta-arrestin-GFP spot imaging, agonist mode. activation, % at 20 µM. 330,000 compounds, 0.17% hits;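 active = activation at or above 40% of the spot to cytoplasm intensity ratio, with at least 20 cells analyzed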
A3A deaminase – inhibitors of human APOBEC3A DNA deaminase. P31941. AID 493011. recombinant A3A, FAM/TAMRA ssDNA deamination fluorescence. 330,000 compounds, 0.41% hits. inhibition, % at 20 µM;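 active = at least 40% inhibition at 20 µM here, with at most 30% in a related deaminase screen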
Target sequence (P31941 whole entry, looked up): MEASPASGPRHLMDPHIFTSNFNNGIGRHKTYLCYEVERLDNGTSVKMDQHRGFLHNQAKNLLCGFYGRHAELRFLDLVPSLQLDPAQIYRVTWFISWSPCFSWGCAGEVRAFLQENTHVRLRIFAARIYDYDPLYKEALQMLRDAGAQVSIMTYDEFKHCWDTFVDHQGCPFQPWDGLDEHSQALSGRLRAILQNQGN
A3G deaminase – inhibitors of human APOBEC3G DNA deaminase; Q9HC16; recombinant A3G, ssDNA deamination FAM/TAMRA fluorescence; inhibition, % at 20 µM; 330,000 compounds, 0.28% hits;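 active = inhibition of at least 40% at 20 µM, with no more than 30% in the related APOBEC3A deaminase screen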
AHR activator – activates the human aryl hydrocarbon receptor; 320,000 compounds, 2.5% hits; P35869; AID 2796; activation, % at 5 µM; AHR-responsive luciferase reporter cells, luminescence; in the data active = activation above about 47%
A3A conf – confirmation of human APOBEC3A DNA deaminase inhibitors; 1,400 compounds, 63% hits; recombinant A3A, ssDNA deaminase UDG fluorescence assay; inhibition, % at 20 µM; shares compounds with A3A deaminase;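 active = inhibition reaching a set limit, 80% of the first screen's cutoff, at 20 µM in any replicate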
UDG ctr A3A – UDG inhibition in APOBEC3A counter-screen | shares compounds with A3A deaminase | UDG counterscreen, FAM/TAMRA uracil oligo fluorescence | inhibition, % at 20 µM | 1,000 tested, under 10 active; call rule not given here
Hits are given with their value; - = inactive; . = no result given. Compounds with a hit are over-represented: about 3.2% of the library has one in this group of screens.

SMILES	NTR1 agonist	A3A deaminase	A3G deaminase	AHR activator	A3A conf	others
N#Cc1c(SCC(=O)OCc2ccccc2)nsc1SCC(=O)OCc1ccccc1	-	-	-	-	.
Cn1c(SCC(=O)Nc2ccc3c(c2)oc2ccccc23)nnc1-c1ccccc1	-	46	-	-	60	UDG ctr A3A=-
COc1ccc2[nH]c(O)c(N=O)c2c1	-	54	-	-	53	UDG ctr A3A=-
COc1ccc(OCc2nn[nH]n2)cc1	-	56	-	-	-	UDG ctr A3A=-
Cc1ccccc1CNS(=O)(=O)c1c(C)[nH]c(C)c1C(=O)N1CCCCC1	-	-	-	-	.
CCC1(c2ccccc2)NC(=O)N(CC(=O)Nc2cc(Cl)ccc2N2CCOCC2)C1=O (configuration not stated)	-	47	-	-	-
CCCCN(C(=O)c1cccc(S(=O)(=O)N2CCCCC2)c1)C1CCS(=O)(=O)C1 (configuration not stated)	-	-	-	-	.
Oc1[nH]c2ccccc2c1N=Nc1ccccc1	-	-	-	-	.
CC[n+]1ccccc1/C=C1\Sc2ccc(C)cc2N1C	-	54	-	-	84	UDG ctr A3A=-
COc1ccc(C)cc1NC(=O)NNC(=O)C1CCC(C(C)(C)C)CC1 (configuration not stated)	-	-	-	-	.
S=c1[nH]nc(CSCCOc2ccccc2)o1	-	-	-	-	.
Cn1c(CSc2nc3ccccc3s2)nc2ccccc21	-	-	-	-	.
COCCCn1c(=O)c2sccc2n2c(CCCC(=O)NCc3ccc(OC)cc3)nnc12	-	-	-	-	.
COc1ccc2nc(NC(=O)Nc3ccccc3)sc2c1	-	-	-	-	.
COc1cccc2sc(Nc3nc(-c4ccncc4)cs3)nc12	-	45	-	64	24	UDG ctr A3A=-
CN1CCN(CC(=O)Nc2c(C#N)cnn2-c2ccccc2)CC1	-	-	-	-	.
CNc1nc(-c2c[nH]c3ccccc23)cs1	-	-	-	-	.
CCn1c(CNC(=O)c2cccnc2)cc2ccccc21	-	-	-	-	.
Cc1ccccc1-c1noc(CCC(=O)NCC2CCCO2)n1 (configuration not stated)	-	44	-	-	-
Cn1c(-c2ccsc2)c(-c2cccs2)c2cc(-c3ccc4[nH]ccc4c3)ccc21	-	-	-	-	.
Cn1c(=O)n(C)c2cc(C(=O)O)ccc21	-	60	-	-	-	UDG ctr A3A=-
CCn1ccc(C(=O)NC2C(=O)N3C(C(=O)O)=C(C)CSC23)n1 (configuration not stated)	-	-	-	-	.
O=C(O)c1ccc(CSc2n[nH]c(-c3ccco3)n2)cc1	-	85	-	-	59	UDG ctr A3A=-
Cc1cccc(OCC(=O)Oc2ccc(Cl)cc2)c1	-	-	-	-	.
CC(C)NC(=O)C(C)N1CCN(S(=O)(=O)c2ccc3ccccc3c2)CC1 (configuration not stated)	-	57	-	-	59	UDG ctr A3A=-
SMILES	NTR1 agonist	A3A deaminase	A3G deaminase	AHR activator	A3A conf	others
C[N+](C)(C)CCN(Cc1ccc(Cl)cc1)c1ccccn1	-	58	-	-	68	UDG ctr A3A=-
CCC1N=C(SC)NC(C)=C1C(=O)c1ccccc1 (configuration not stated)	-	48	-	-	35	UDG ctr A3A=-
Cc1ccc(C)c(NC(=O)CCC(=O)N2CCOc3ccccc32)c1	-	-	-	-	.
CS(=O)(=O)c1ccccc1-c1nnc(NC(=O)c2ccc3ncsc3c2)o1	-	-	-	-	.
Cc1ccccc1-c1cc(C(=O)NCC2CC2)nn1CC1CC(c2cccc([N+](=O)[O-])c2)=NO1 (configuration not stated)	-	-	-	-	.
COC(=O)C1=C(C)N(Cc2ccccc2)C(=NCC(C)C)N[C@H]1c1ccccc1	-	64	-	-	58	UDG ctr A3A=-
COc1ccc(C(C(=O)NCCC(C)C)N(CCO)C(=O)c2snc(C(N)=O)c2N)cc1 (configuration not stated)	-	77	-	-	-
CCC1=[N+](C)CCn2c(C)ccc21	-	64	-	-	76	UDG ctr A3A=-
Cc1ccc(NC(=O)C2CCCN2C(=O)OCc2ccccc2)cc1F (configuration not stated)	-	-	-	-	.
CC(C)c1ccc(O)c(N)c1	-	-	-	-	.
COC(=O)C1=C(C)N(Cc2ccccc2)C(=NCc2ccc(OC)cc2)N[C@H]1c1ccccc1	-	45	-	-	59	UDG ctr A3A=-
